Holding throughout (assay): HT-SELEX; high values mean tight binding
Conditions in all cases: protein: recombinant; vector His6-GST; dsDNA, one strand shown

Test [1] addresses T1, SALL4 ZFC4 WT (HT-SELEX) (Mus musculus, UniProt Q8BX22 870-940).
T1 sequence: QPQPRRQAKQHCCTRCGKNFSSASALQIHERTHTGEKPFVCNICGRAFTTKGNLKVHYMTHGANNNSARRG
The essentials:
(§1)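 Purified recombinant mouse SALL4 zinc finger cluster 4 (residues 870–940, 1 µg) was incubated with library DNA (1.5 µg first cycle, 200 ng later) in 100 µl buffer (10 mM Tris–HCl pH 7.5, 50 mM NaCl, poly(dI-dC), DTT) for 10 min at room temperature. Ni2+ bead-captured complexes were washed, PCR-amplified and reselected for up to 6 cycles, in triplicate, then MiSeq-sequenced and scanned for 6-mers. Binding signal is each canonical k-mer's read fraction as fold change versus the initial random library.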

The target in test [2] is T2, SALL4 ZFC4 R900W (HT-SELEX) (Mus musculus, UniProt Q8BX22 870-940, R900W).
T2 sequence: T1 sequence with R31W
The essentials:
as §1

Test [3] deals with T3, SALL4 ZFC4 G921D (HT-SELEX) (Mus musculus, UniProt Q8BX22 870-940, G921D).
T3 sequence: T1 sequence with G52D
The essentials: as §1

Residue numbers refer to the chain shown, from its start.

As to AGTCAG, the results for the binding signal in test [1] and in test [2] were 0.822 ± 0.0342 fold-change vs cycle 0 and 0.958 ± 0.0579 fold-change vs cycle 0, respectively.
In the case of AATACT, the results for the binding signal in test [1], in test [2] and in test [3] were 2.02 ± 0.117 fold-change vs cycle 0, 1.99 ± 0.126 fold-change vs cycle 0 and 1.82 ± 0.161 fold-change vs cycle 0, respectively.
As for ACTTCA, the figures for the binding signal in test [1] and in test [2] were 1.4 ± 0.0494 fold-change vs cycle 0 and 1.53 ± 0.0862 fold-change vs cycle 0, respectively.
Regarding AATCAG, the binding signal in test [1] stood at 1.32 ± 0.0871 fold-change vs cycle 0; in test [2] it was 1.38 ± 0.0901 fold-change vs cycle 0.
In the case of AACTAG, the values for the binding signal in test [1] and in test [2] were 1.31 ± 0.0615 fold-change vs cycle 0 and 1.4 ± 0.0768 fold-change vs cycle 0, respectively.
Take CATTCA: the binding signal in test [1] amounted to 1.32 ± 0.0575 fold-change vs cycle 0; in test [2] it was 1.48 ± 0.0487 fold-change vs cycle 0; in test [3] it was 1.41 ± 0.0654 fold-change vs cycle 0.
For GAGCTC, the figures for the binding signal in test [1], in test [2] and in test [3] were 0.338 ± 0.0166 fold-change vs cycle 0, 0.439 ± 0.0575 fold-change vs cycle 0 and 0.585 ± 0.0582 fold-change vs cycle 0, respectively.
Regarding AATCCT, the binding signal in test [1] turned out to be 1.47 ± 0.0694 fold-change vs cycle 0; in test [2], 1.58 ± 0.0929 fold-change vs cycle 0.
As to AAGGGT, the binding signal in test [1] was 0.858 ± 0.0423 fold-change vs cycle 0; in test [2] it was 1.01 ± 0.023 fold-change vs cycle 0.
As for GATCAA, the binding signal in test [1] is 1.21 ± 0.0612 fold-change vs cycle 0; in test [2], 1.36 ± 0.014 fold-change vs cycle 0.
With AATCCC, the binding signal in test [1] turned out to be 0.882 ± 0.0212 fold-change vs cycle 0; in test [2] it was 0.932 ± 0.0228 fold-change vs cycle 0; in test [3], 0.963 ± 0.0176 fold-change vs cycle 0.
AGGTAA: the binding signal in test [1] stood at 1.45 ± 0.0617 fold-change vs cycle 0; in test [2], 1.58 ± 0.118 fold-change vs cycle 0.
In the case of AGCATA, the binding signal in test [1] was 1.26 ± 0.0848 fold-change vs cycle 0; in test [2], 1.27 ± 0.0243 fold-change vs cycle 0.
On to ACATAG, for which the binding signal in test [1] worked out at 1.3 ± 0.0172 fold-change vs cycle 0; in test [2], 1.35 ± 0.0801 fold-change vs cycle 0; in test [3], 1.34 ± 0.0894 fold-change vs cycle 0.
For the sequence ATAGAT, the binding signal was determined as 2.3 ± 0.159 fold-change vs cycle 0 in test [1], 2.05 ± 0.124 fold-change vs cycle 0 in test [2] and 1.86 ± 0.167 fold-change vs cycle 0 in test [3].
On to CTATGC, for which the binding signal in test [1] was 0.624 ± 0.0148 fold-change vs cycle 0; in test [2], 0.702 ± 0.0118 fold-change vs cycle 0; in test [3] it was 0.796 ± 0.0538 fold-change vs cycle 0.
In the case of ACATGT, the binding signal came out at 1.28 ± 0.0279 fold-change vs cycle 0 in test [1] and 1.4 ± 0.0207 fold-change vs cycle 0 in test [2].
GAGGAA: the binding signal in test [1] was determined as 0.874 ± 0.0788 fold-change vs cycle 0; in test [2] it was 1.03 ± 0.0537 fold-change vs cycle 0.
As for GTTTTA, the binding signal in test [1] stood at 1.65 ± 0.0877 fold-change vs cycle 0; in test [2], 1.66 ± 0.0685 fold-change vs cycle 0; in test [3], 1.54 ± 0.113 fold-change vs cycle 0.
CTCCCC: the binding signal in test [1] was found to be 0.313 ± 0.0129 fold-change vs cycle 0; in test [2], 0.36 ± 0.0359 fold-change vs cycle 0; in test [3] it was 0.456 ± 0.0544 fold-change vs cycle 0.
With AACTGA, the binding signal in test [1] came out at 1.35 ± 0.0349 fold-change vs cycle 0; in test [2] it was 1.44 ± 0.0702 fold-change vs cycle 0.
For the sequence ACCTAC, the binding signal amounted to 0.796 ± 0.0505 fold-change vs cycle 0 in test [1], 0.908 ± 0.0415 fold-change vs cycle 0 in test [2] and 0.957 ± 0.0179 fold-change vs cycle 0 in test [3].
With AAGGTA, the binding signal in test [1] turned out to be 1.42 ± 0.048 fold-change vs cycle 0; in test [2], 1.59 ± 0.0717 fold-change vs cycle 0.
AAGGAT: the binding signal amounted to 1.54 ± 0.0522 fold-change vs cycle 0 in test [1] and 1.72 ± 0.118 fold-change vs cycle 0 in test [2].
With ACTAGG, the binding signal in test [1] was found to be 0.871 ± 0.0329 fold-change vs cycle 0; in test [2], 1.01 ± 0.0248 fold-change vs cycle 0.
For AATACC, in that order: 1.3 ± 0.0373 fold-change vs cycle 0 and 1.33 ± 0.0245 fold-change vs cycle 0.
Turning to GTCCAA, the values for the binding signal in test [1], in test [2] and in test [3] were 0.622 ± 0.0212 fold-change vs cycle 0, 0.742 ± 0.0519 fold-change vs cycle 0 and 0.828 ± 0.0714 fold-change vs cycle 0, respectively.
In the case of GTGCTA, the values for the binding signal in test [1], in test [2] and in test [3] were 0.592 ± 0.0163 fold-change vs cycle 0, 0.69 ± 0.007 fold-change vs cycle 0 and 0.796 ± 0.0354 fold-change vs cycle 0, respectively.
With CATGAA, the figures for the binding signal in test [1] and in test [2] were 1.36 ± 0.0383 fold-change vs cycle 0 and 1.4 ± 0.0692 fold-change vs cycle 0, respectively.
AAACGA: the binding signal in test [1] turned out to be 1.06 ± 0.0291 fold-change vs cycle 0.
Consider GAAAAC, for which the binding signal in test [1] was found to be 1.08 ± 0.0562 fold-change vs cycle 0; in test [2], 1.19 ± 0.062 fold-change vs cycle 0.
Consider CCTATA, for which the binding signal is 1.35 ± 0.0444 fold-change vs cycle 0 in test [1] and 1.4 ± 0.0411 fold-change vs cycle 0 in test [2].
For AAGATG, in that order: 1.395 ± 0.00326 fold-change vs cycle 0 and 1.5 ± 0.0687 fold-change vs cycle 0.
On to AAAGGC, for which the binding signal was 0.475 ± 0.0422 fold-change vs cycle 0 in test [1], 0.571 ± 0.0175 fold-change vs cycle 0 in test [2] and 0.688 ± 0.0599 fold-change vs cycle 0 in test [3].
With CTCTTC, the binding signal worked out at 1.02 ± 0.0449 fold-change vs cycle 0 in test [1] and 1.24 ± 0.0397 fold-change vs cycle 0 in test [2].
Regarding CAGTAA, the binding signal in test [1] worked out at 1.35 ± 0.0452 fold-change vs cycle 0; in test [2], 1.48 ± 0.063 fold-change vs cycle 0; in test [3] it was 1.37 ± 0.109 fold-change vs cycle 0.
As to ATGTAG, the binding signal came to 1.34 ± 0.0549 fold-change vs cycle 0 in test [1] and 1.41 ± 0.0727 fold-change vs cycle 0 in test [2].
On to AAAGTA, for which the binding signal in test [1] was 1.92 ± 0.0856 fold-change vs cycle 0; in test [2] it was 1.98 ± 0.162 fold-change vs cycle 0; in test [3] it was 1.73 ± 0.169 fold-change vs cycle 0.
For TCATAA, the binding signal in test [1] was found to be 3.28 ± 0.256 fold-change vs cycle 0; in test [2], 2.06 ± 0.0751 fold-change vs cycle 0; in test [3] it was 1.84 ± 0.154 fold-change vs cycle 0.
For CACTGA, the binding signal in test [1] was found to be 0.799 ± 0.0339 fold-change vs cycle 0; in test [2], 0.912 ± 0.0516 fold-change vs cycle 0; in test [3] it was 0.949 ± 0.00436 fold-change vs cycle 0.
ACCAGG: the binding signal in test [1] was determined as 0.477 ± 0.0177 fold-change vs cycle 0; in test [2], 0.564 ± 0.0161 fold-change vs cycle 0; in test [3], 0.658 ± 0.055 fold-change vs cycle 0.
For CGATAA, in that order: 1.17 ± 0.0894 fold-change vs cycle 0, 1.19 ± 0.0909 fold-change vs cycle 0 and 1.15 ± 0.0473 fold-change vs cycle 0.
Take AGAGTC: the binding signal is 0.786 ± 0.0201 fold-change vs cycle 0 in test [1], 0.925 ± 0.0489 fold-change vs cycle 0 in test [2] and 0.995 ± 0.0509 fold-change vs cycle 0 in test [3].
The like results for AAGCAA were, in that order, 1.18 ± 0.0487 fold-change vs cycle 0, 1.24 ± 0.0583 fold-change vs cycle 0 and 1.23 ± 0.0475 fold-change vs cycle 0.
GGATGA: the binding signal in test [1] is 0.897 ± 0.0305 fold-change vs cycle 0; in test [2] it was 1.01 ± 0.0334 fold-change vs cycle 0; in test [3] it was 1.02 ± 0.0224 fold-change vs cycle 0.
As for AATAGA, the binding signal in test [1] was 2.12 ± 0.0946 fold-change vs cycle 0; in test [2], 2.06 ± 0.0912 fold-change vs cycle 0; in test [3], 1.79 ± 0.161 fold-change vs cycle 0.
AACAAG: the binding signal in test [1] is 1.28 ± 0.0479 fold-change vs cycle 0; in test [2], 1.5 ± 0.0772 fold-change vs cycle 0; in test [3] it was 1.39 ± 0.0671 fold-change vs cycle 0.
ATTGGC: the binding signal in test [1] is 0.461 ± 0.0252 fold-change vs cycle 0; in test [2], 0.5 ± 0.0137 fold-change vs cycle 0; in test [3], 0.665 ± 0.0716 fold-change vs cycle 0.
As for ATCATG, the binding signal in test [1] amounted to 1.38 ± 0.03 fold-change vs cycle 0; in test [2] it was 1.48 ± 0.0158 fold-change vs cycle 0; in test [3] it was 1.4 ± 0.0239 fold-change vs cycle 0.

Source of the values: paper PMC9838217, “Structure of SALL4 zinc finger domain reveals link between AT-rich DNA binding and Okihiro syndrome”.
